According to PubChem BioAssay (NCATS):
Several values for one entry are separate records, joined by “and”; a condition that tells them apart may be missing. Identical values can stand only once. Records with an inconclusive call do not appear. Activity calls are given as the source filed them. The call rests on the fitted dose curve; in most records, active means well fitted curve in the direction sought with a large enough effect; inconclusive means small, poorly fitted or top-dose-only effect, or another doubt; inactive means no such curve, though single readings can be large; an effect the other way counts as inactive or inconclusive.

Key:
[1] = Quantitative highthroughput screen to assess conditional lethalithy of NOMO1 cells grown in RPMI1640 with untreated serum (RPMI+s) (AID 1963876);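 further: 100% = DMSO wells and 0% = empty wells without cells; nearly all actives have a fitted effect of over 35% in size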
Outline: (§1)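 Each medium arm—HPLM with 10% dialyzed FBS, or RPMI1640 with 5 mM glucose and 10% untreated or dialyzed FBS—was screened against an 11-point, 3-fold compound titration for 48 h at 37 °C, with CellTiter-Glo luminescence as endpoint.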

[2] = Quantitative highthroughput screen to assess conditional lethalithy of P12 Ichikawa cells grown in Human Plasma-Like Medium with dialyzed fetal bovine serum (HPLM+ds) (AID 1963879); conditions: Potency: viability; further: nearly all actives have a fitted effect of over 35% in size; further: potency means the concentration at half of the fitted maximal effect; on viability: series mostly up to about 46 µM
Outline: as §1

[3] = Quantitative highthroughput screen to assess conditional lethalithy of P12 Ichikawa cells grown in RPMI1640 with dialyzed fetal bovine serum (RPMI+ds) (AID 1963880); conditions: Potency: P12-Ichikawa viability; further: nearly all actives have a fitted effect of over 35% in size; further: potency means the concentration at half of the fitted maximal effect;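 on viability: 100% = DMSO wells and 0% = empty wells on each plate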
Outline: as §1

[4] = Quantitative highthroughput screen to assess conditional lethalithy of P12 Ichikawa cells grown in RPMI1640 with untreated serum (RPMI+s) (AID 1963881); conditions: Potency: viability; further: nearly all actives have a fitted effect of over 35% in size; further: potency means the concentration at half of the fitted maximal effect;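 on viability: series mostly up to about 46 µM; 100% = DMSO wells and 0% = empty wells without cells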
Outline: as §1

[5] = Quantitative highthroughput screen to assess conditional lethalithy of SEM cells grown in Human Plasma-Like Medium with dialyzed fetal bovine serum (HPLM+ds) (AID 1963882); further: nearly all actives have a fitted effect of over 35% in size; further: potency means the concentration at half of the fitted maximal effect; on viability: series mostly up to about 46 µM
Outline: as §1

[6] = Cellular viability qHTS for adrenocortical cancer (ACC) cell line NCI-H295R (AID 1963990); further: nearly all actives have a fitted effect of over 60% in size; further: potency means the concentration at half of the fitted maximal effect
Outline: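 IC50 and maximal efficacy derive from four-parameter logistic modelling of titration curves, with reads scaled between DMSO-only wells (0%) and doxorubicin hydrochloride (100% inhibition). Compounds spanned up to 46 uM over 48 h.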

[7] = Quantitative highthroughput screen to assess conditional lethalithy of NOMO1 cells grown in RPMI1640 with dialyzed fetal bovine serum (RPMI+ds) (AID 1963877); further: nearly all actives have a fitted effect of over 30% in size; further: potency means the concentration at half of the fitted maximal effect;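 on viability: series mostly up to about 46 µM; 100% = DMSO control wells and 0% = empty wells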
Outline: as §1

[8] = Quantitative highthroughput screen to assess conditional lethalithy of NOMO1 cells grown in Human Plasma-Like Medium with dialyzed fetal bovine serum (HPLM+ds) (AID 1963878); further: nearly all actives have a fitted effect of over 35% in size; further: potency means the concentration at half of the fitted maximal effect;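 on viability: 100% = DMSO wells and 0% = empty wells on each plate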
Outline: as §1

[9] = Quantitative highthroughput screen to assess conditional lethalithy of SEM cells grown in RPMI1640 with unreated serum (RPMI+s) (AID 1963883); further: nearly all actives have a fitted effect of over 35% in size; further: potency means the concentration at half of the fitted maximal effect;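 on viability: 100% = DMSO wells and 0% = empty wells without cells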
Outline: as §1

[10] = Quantitative highthroughput screen to assess conditional lethalithy of SEM cells grown in RPMI1640 with dialyzed fetal bovine serum (RPMI+ds) (AID 1963884); further: nearly all actives have a fitted effect of over 35% in size; further: potency means the concentration at half of the fitted maximal effect;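 on viability: series mostly up to about 46 µM; 100% = DMSO control wells and 0% = empty wells without cells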
Outline: as §1

[11] = Cellular viability qHTS for adrenocortical cancer (ACC) cell line SW-13 (AID 1963989); conditions: SW-13 ACC cells viability, CellTiter-Glo, 48 h; activity (max response): active compounds read low;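 further: cells grown in serum-free medium with ITS supplement; on the % scale 0 is the no-effect control and ±100 the full control effect; nearly all actives have a fitted effect of over 65% in size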
Outline: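 Luminescent ATP read-out (CellTiter-Glo, 20 min at room temperature) measured metabolically competent SW-13 cells after 48 h compound treatment. Final concentrations spanned up to 46 uM; bortezomib served as positive control.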

CC[C@H](CO)Nc1nc(NCc2ccccc2)c2ncn(C(C)C)c2n1
active: Potency [6] 31600 nM
inactive: Potency [1] | Potency [2] | Potency [3] | Potency [4] | Potency [5]

COc1cc2ncnc(Nc3ccc(F)c(Cl)c3)c2cc1NC(=O)C=CCN1CCCCC1
inactive: Potency [7]

C=CCc1cccc(C=NNC(=O)CN2CCN(Cc3ccccc3)CC2)c1O
active: Potency [7] 16600 nM | Potency [8] 18700 nM | Potency [2] 16600 nM | Potency [3] 13200 nM | Potency [4] 14800 nM | Potency [5] 10500 nM | Potency [9] 16600 nM | Potency [10] 8330 nM

O=c1[nH]c(=O)n([C@H]2C[C@@H](O)[C@@H](CO)O2)cc1I
active: Potency [8] 11800 nM | Potency [5] 7430 nM
inactive: Potency [7] | Potency [3]

O=C1Nc2ccc(Cl)cc2C(C#CC2CC2)(C(F)(F)F)O1 (stereo not drawn)
inactive: Potency [7] | Potency [8] | Potency [2] | Potency [5] | Potency [9]

CC(C)(C)c1cc(C(=O)O)c(NC(=O)Nc2ccc3[nH]ncc3c2)s1
inactive: Potency [7] | Potency [2] | Potency [3] | Potency [4] | Potency [5] | Potency [9] | Potency [10] | activity (max response) [11] -7.47% | Potency [6]

O=C(OCC#CCSc1nnc(-c2cccc3ccccc23)o1)c1cc2ccccc2s1
inactive: Potency [7] | Potency [8] | Potency [2] | Potency [3] | Potency [5] | Potency [9] | Potency [10]

O=c1oc2cc(O)ccc2s1
inactive: Potency [7] | Potency [8] | Potency [2] | Potency [3] | Potency [4] | Potency [6]

CC(C)N1[N]C(=C2C=c3cc(O)ccc3=N2)c2c(N)ncnc21
active: Potency [7] 7430 nM | Potency [8] 935 nM | Potency [4] 4180 nM | Potency [5] 1480 nM | Potency [9] 2960 nM | Potency [10] 2640 nM

CN(C)CCN(Cc1ccc(Cl)cc1)c1ccccn1
inactive: Potency [7] | Potency [8] | Potency [2] | Potency [3] | Potency [4] | Potency [5] | Potency [10] | activity (max response) [11] -3.95% | Potency [6]

COc1ccc(-c2coc3cc(O)ccc3c2=O)cc1
inactive: Potency [7] | Potency [2] | Potency [3] | Potency [4] | Potency [9] | Potency [10]

CC(C)[C@H](C(=O)Nc1ccc(C(=O)NO)cc1)c1ccccc1
active: Potency [7] 2640 nM | Potency [8] 2640 nM | Potency [2] 2350 nM | Potency [3] 2350 nM | Potency [4] 2090 nM | Potency [5] 1480 nM | Potency [9] 1660 nM | Potency [10] 1480 nM | Potency [6] 1260 nM

O=C1NC(=O)C(=Cc2ccc3c(c2)OC(F)(F)O3)S1
inactive: Potency [7] | Potency [8] | Potency [3] | Potency [4] | Potency [5] | Potency [10]

CC1=C(C(=O)O)N2C(=O)[C@@H](NC(=O)C(N)c3ccccc3)[C@H]2SC1 (stereo partly drawn)
inactive: Potency [7] | Potency [8] | Potency [2] | Potency [3] | Potency [4] | Potency [9] | Potency [10]

Cc1ccc([N+](=O)[O-])cc1S(=O)(=O)N(C)N=Cc1cnc2ccc(Br)cn12
active: Potency [7] 105 nM | Potency [8] 52.6 nM | Potency [2] 166 nM | Potency [3] 132 nM | Potency [4] 132 nM | Potency [5] 59 nM | Potency [9] 66.2 nM | Potency [10] 83.3 nM

CC(C)c1ccc2oc3nc(N)c(C(=O)O)cc3c(=O)c2c1
inactive: Potency [7] | Potency [8] | Potency [3] | Potency [4] | Potency [5] | Potency [9] | Potency [10] | activity (max response) [11] -3.22% and -4.54%

OC[C@H]1O[C@@H](Oc2cc(O)cc(C=Cc3ccc(O)cc3)c2)[C@H](O)[C@@H](O)[C@H]1O
inactive: Potency [2] | Potency [3] | Potency [4] | Potency [5] | Potency [9] | Potency [10]
active: Potency [7] 2350 nM

CC1(C)CCC[C@@]2(C)[C@@H]1CC[C@@]1(C)OC(=O)C[C@H]21
inactive: Potency [7] | Potency [2] | Potency [3] | Potency [4] | Potency [5] | Potency [9] | Potency [10]

O=C(Nc1ccc(F)c(C(F)(F)F)c1)Nc1nnc(-c2ccncc2)s1
inactive: Potency [7] | Potency [8] | Potency [2] | Potency [3] | Potency [4] | Potency [9] | Potency [10] | activity (max response) [11] 4.96% | Potency [6]
